From PubChem BioAssay AID1159580 (chemical genetic matrix, 2015)
Several values for one entry are separate records, joined by “and”; a condition that tells them apart may be missing. Equal entries are not always repeated. Hit rate of the full screen: of about 5,500 compounds, about 2,000 (36%) were called active. Not shown: some 18% with an inconclusive outcome. No stated cut-off is given here; in the data, active means normalized growth mostly below about 0.91 (no sharp cut-off); inconclusive means no clear call, values can overlap the other calls; inactive means mostly above about 0.92. The list shows a part of the results.

Assay: chemical genetic growth profiling, strain panel (AID 1159580);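 further: tested at 20 µM; growth read once vehicle control cultures reached saturation at 30 °C; 1 = growth at the plate median or of vehicle wells; lower values mean less growth of the strain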
Conditions: S. cerevisiae deletion strains, growth OD

Measured: normalized growth

CC(CCC(=O)O)[C@H]1CCC2C3CC[C@@H]4CCCC[C@]4(C)C3CC[C@@]21C (stereo partly drawn)
inactive: locus YAL013W, strain DEP1, hits give low values 0.995 | locus YAL021C, strain ccr4, hits give low values 1.01 | locus YAL026C, strain drs2, hits give low values 1.01 | locus YAL030W, strain snc1, hits give low values 1.01 | locus YBL061C, strain skt5, hits give low values 1.02 | locus YBR009C, strain hhf1, hits give low values 1.01 | locus YBR021W, strain FUR4, hits give low values 0.987 | locus YBR023C, strain chs3, hits give low values 1.03 | locus YBR171W, strain sec66, hits give low values 1.02 | locus YBR229C, strain ROT2, hits give low values 0.991 | locus YBR231C, strain swc5, hits give low values 1.03 | locus YBR279W, strain paf1, hits give low values 1.01 | locus YCL011C, strain gbp2, hits give low values 1.02 | locus YCL016C, strain dcc1, hits give low values 1.04 | locus YCL029C, strain bik1, hits give low values 0.98 | locus YCL061C, strain MRC1, hits give low values 1.02 | locus YCL069W, strain vba3, hits give low values 1.01 | locus YCR088W, strain abp1, hits give low values 1.01 | locus YDL005C, strain med2, hits give low values 0.999 | locus YDL035C, strain GPR1, hits give low values 0.982 | locus YDL040C, strain nat1, hits give low values 1.01 | locus YDL074C, strain BRE1, hits give low values 0.973 | locus YDL101C, strain DUN1, hits give low values 1.01 | locus YDL185W, strain tfp1, hits give low values 0.977 | locus YDL192W, strain arf1, hits give low values 0.98 | locus YDR001C, strain nth1, hits give low values 1.01 | locus YDR069C, strain doa4, hits give low values 0.994 | locus YDR101C, strain arx1, hits give low values 0.983 | locus YDR137W, strain rgp1, hits give low values 1.05 | locus YDR150W, strain NUM1, hits give low values 0.995 | locus YDR159W, strain sac3, hits give low values 0.998 | locus YDR162C, strain NBP2, hits give low values 1.04 | locus YDR195W, strain ref2 0.981 | locus YDR297W, strain sur2, hits give low values 1.01 | locus YDR318W, strain mcm21, hits give low values 0.988 | locus YDR334W, strain swr1, hits give low values 1 | locus YDR335W, strain msn5, hits give low values 1 | locus YDR388W, hits give low values 0.987 | locus YDR392W, strain spt3, hits give low values 0.943 | locus YDR502C, strain sam2, hits give low values 0.979 | locus YEL003W, strain gim4, hits give low values 1.01 | locus YEL037C, strain rad23, hits give low values 0.993 | locus YEL061C, strain CIN8 (second series), hits give low values 1.01 | locus YEL061C, strain CIN8, hits give low values 0.995 | locus YER015W, strain faa2, hits give low values 1 | locus YER016W, strain bim1, hits give low values 1.01 | locus YER110C, hits give low values 0.986 | locus YER111C, strain swi4, hits give low values 1.02 | locus YER155C, strain BEM2 (second series), hits give low values 1.03 | locus YER155C, strain BEM2, hits give low values 0.989 | locus YER167W, strain BCK2, hits give low values 0.98 | locus YFR010W, strain ubp6, hits give low values 0.997 | locus YGL078C, strain dbp3, hits give low values 0.989 | locus YGL086W, strain mad1, hits give low values 0.985 | locus YGL167C, strain pmr1, hits give low values 1.01 | locus YGL173C, strain kem1, hits give low values 1.01 | locus YGL227W, strain vid30, hits give low values 1.02 | locus YGL240W, strain doc1, hits give low values 1.03 | locus YGL248W, strain PDE1, hits give low values 1 | locus YGL253W, strain hxk2, hits give low values 1 | locus YGR078C, strain PAC10, hits give low values 1.02 | locus YGR135W, strain pre9, hits give low values 1.02 | locus YGR252W, strain gcn5, hits give low values 1.08 | locus YHR013C, strain ard1, hits give low values 1.02 | locus YHR027C, strain rpn1, hits give low values 0.995 | locus YHR030C, strain SLT2, hits give low values 0.997 and 0.97 | locus YHR079C, strain IRE1 (second series), hits give low values 0.981 | locus YHR079C, strain IRE1, hits give low values 0.973 | locus YHR094C, strain hxt1, hits give low values 0.985 | locus YHR129C, strain ARP1, hits give low values 0.995 | locus YHR142W, strain chs7, hits give low values 1 | locus YHR200W, strain rpn10, hits give low values 0.995 | locus YIL066C, strain RNR3, hits give low values 0.992 | locus YIL073C, strain SPO22, hits give low values 1.02 | locus YIL125W, strain kgd1, hits give low values 0.988 | locus YIR030C, strain dcg1, hits give low values 0.985 | locus YJL092W, strain hpr5, hits give low values 1.01 | locus YJL095W, strain BCK1 (second series), hits give low values 1 | locus YJL095W, strain BCK1, hits give low values 1.02 and 0.968 | locus YJL115W, strain asf1, hits give low values 1.01 | locus YJL129C, strain trk1, hits give low values 1.03 | locus YJL134W, strain LCB3, hits give low values 0.996 | locus YJL154C, strain vps35, hits give low values 1.01 | locus YJL164C, strain tpk1, hits give low values 1.02 | locus YJL166W, strain qcr8, hits give low values 1.01 | locus YJL168C, strain set2, hits give low values 0.983 | locus YJL187C, strain SWE1 (second series), hits give low values 1.01 | locus YJL187C, strain SWE1, hits give low values 1.01
